# An excerpt weighted towards active compounds, which were near 3.7% of everything screened.
# MITF TRPM1 HTS: activators of MITF-driven TRPM1 promoter reporter, primary screen, cell-based, SK-MEL-5, luciferase, single point; SK-MEL-5 TRPM1-promoter luciferase, 24 h; % of positive control, neutral wells = 0; activation, % at 12.5 µM; 300,000 compounds, 0.75% hits; AID 588334, 2011;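 active = mean activation of at least 80% with every replicate also reaching 80%; inconclusive = mean reaches 80% but some replicate falls short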;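 also: 0% = neutral control wells and 100% = parthenolide positive control wells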
# rRNA inh HTS: reduced GFP signal of wild-type E. coli, primary screen, bacterial rRNA inhibitor project, GFP/RFP fluorescence, OD600, single point. E. coli WT GFP vs humanized-ribosome RFP mutants, 24 h; stronger effect = lower value; DMSO median 0, no signal -100. GFP signal change (wild-type ribosome), % (concentration not given with the values). 350,000 compounds, 1.6% hits. AID 720706, 2013;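 active = significant combined selectivity score with lowered wild-type GFP, culture density cut under 30%, mutant RFP and density less affected; inactive = any of these conditions unmet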
# esBAF inh: Bmi1 luciferase reporter increase in mESCs, primary screen, esBAF inhibitor project, mouse ES cells, Bmi1 luciferase knock-in, single point; 350,000 compounds, 2% hits; reporter increase, % at 12.5 µM; 24 h; 100% = twice the neutral-well signal; AID 602393, 2012; in the data active = activation above about 40%; inconclusive = no clear call, values can overlap the other calls;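 also: 0% = median of the plate's neutral control wells and 100% = double that signal; a rise in the Bmi1 reporter signal indicates esBAF inhibition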
# AF4-AF9 inh: inhibitors of AF4 peptide binding to AF9, primary screen, biochemical, AlphaScreen, biotin-AF4 peptide, FLAG-AF9, single point. Protein AF-9 (Homo sapiens), P42568. inhibition, % at 10 µM. 350,000 compounds, 0.47% hits;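 active = every replicate reaching a set inhibition limit, whatever the replicate mean, cut at about 25% in these data; inconclusive = mean inhibition reaches that limit but some replicates miss it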;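 also: 0% = plate neutral control median and 100% = total signal loss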
# Target sequence (P42568 whole entry, looked up): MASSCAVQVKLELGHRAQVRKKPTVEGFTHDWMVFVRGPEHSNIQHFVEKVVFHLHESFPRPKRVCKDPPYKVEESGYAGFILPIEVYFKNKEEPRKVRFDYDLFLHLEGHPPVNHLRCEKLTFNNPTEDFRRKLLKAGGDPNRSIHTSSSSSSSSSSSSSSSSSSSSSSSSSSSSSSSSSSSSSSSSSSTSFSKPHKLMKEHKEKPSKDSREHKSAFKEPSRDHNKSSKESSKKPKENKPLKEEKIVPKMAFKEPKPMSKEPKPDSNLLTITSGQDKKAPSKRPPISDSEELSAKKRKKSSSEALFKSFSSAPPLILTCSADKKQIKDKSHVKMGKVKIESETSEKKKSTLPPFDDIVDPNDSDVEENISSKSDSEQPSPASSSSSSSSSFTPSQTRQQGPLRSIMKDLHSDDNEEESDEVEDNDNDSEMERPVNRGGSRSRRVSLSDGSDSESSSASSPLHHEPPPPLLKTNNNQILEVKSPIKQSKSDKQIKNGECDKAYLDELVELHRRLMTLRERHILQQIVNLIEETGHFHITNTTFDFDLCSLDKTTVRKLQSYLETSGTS
# Wnt bcat act: Wnt/beta-catenin pathway activators, primary screen, cell-based, plate reader, single point | Wnt/beta-catenin reporter cell assay, activator | activation, % at 9.35 µM | 300,000 compounds, 1.2% hits | AID 743398, 2014; in the data active = activation above about 30%, passing the limit was not always enough; inconclusive = no clear call, values can overlap the other calls;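 also: 0% = neutral control wells and 100% = positive control wells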
# AID977621: growth inhibition of wild-type GFP E. coli, dose response, H69 mutant RFP, cherry-pick | shares compounds with rRNA inh HTS | E. coli wild-type GFP strain growth, fluorescence, 24 h | activity change, negative = inhibition at 50 µM | 1,900 tested, under 10 active;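 active = Wild-type ribosome reporter drop at least double the humanized mutant ribosome reporter drop, growth loss under a set limit; inconclusive = no clear call, values can overlap the other calls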;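 also: wild-type GFP and H69 mutant RFP strains grown together 50/50 in each well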
# AID977628: E. coli growth inhibition, wild-type GFP versus h24 humanized RFP strain, dose response, h24 mutant RFP vs wild-type GFP, cherry-pick; shares compounds with rRNA inh HTS; E. coli WT GFP strain growth, fluorescence, 24 h; activity change, negative = inhibition at 50 µM; 1,900 tested, under 10 active;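 active = compound lowering the normal-ribosome reporter at least twice as much as the humanized-ribosome reporter, growth loss under a set limit; inconclusive = no clear call, values can overlap the other calls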;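 also: wild-type GFP and h24 humanized RFP strains co-cultured 1 to 1 per well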
# * hit, by the source's call; ? = inconclusive; . = no result shown; ! = not active in a repeat.
SMILES,MITF TRPM1 HTS,rRNA inh HTS,esBAF inh,AF4-AF9 inh,Wnt bcat act,AID977621,AID977628
CCC(=O)N(Cc1cc2ccccc2[nH]c1=O)C(C)C,2,3,2,.,.,.,.
O=C(Nc1ccccc1Cl)NC1(C(=O)NCCCN2CCOCC2)CCCCC1,-11,.,16,.,-2,.,.
C[C@@H]1CCCCO[C@@H](CN(C)C(=O)C2CCCCC2)[C@@H](C)CN([C@H](C)CO)C(=O)c2cc(N(C)C)ccc2O1,.,1,-4,0,.,.,.
O=C(N/N=C/c1cn(-c2ccccc2)nc1-c1ccc(F)cc1)c1ccc2c(c1)OCO2,14,.,.,.,.,.,.
CCOC(=O)c1cc(-c2ccc(OC)cc2)n[nH]1,.,-25*,70*,-2,23,-24,-13
COc1ccc(C2=NCCn3nc4cc([N+](=O)[O-])ccc4c32)cc1,1,.,3,.,-4,.,.
O=C(c1cccs1)c1c[nH]cc1-c1ccccc1,.,-30*,.,2,1,-0.54,-2.7
O=C(Nc1nnc(C23CC4CC(CC(C4)C2)C3)s1)c1ccc(N2C(=O)CCC2=O)cc1,9,10,-5,-2,-2,.,.
CCN(CC(=O)Nc1cccc(C#N)c1)CC(=O)Nc1cccc(OC)c1,13,-22*,1,-1,-2,-3.5,.
CO[C@@H]1CN(C)C(=O)c2cc(NC(=O)CN(C)C)ccc2OC[C@@H](C)N(C(=O)C2CC2)C[C@H]1C,.,5,3,2,.,.,.
C=CCn1c(C)cc(C(=O)CSc2nnc(C3CC3)n2C2CC2)c1C,43,-20*,27,3,14,-20,.
CCc1cc2c(nc1CC)CCCN2Cc1ccc(Br)cc1,.,-26*,.,6,-1,-3.3,.
COc1cccc(NC(=O)CSc2nc3c(sc4ccccc43)c(=O)n2CCN(C)C)c1,14,-22*,.,0,-2,?,-5.4
COc1cc(OC)cc(-c2nc3ccccc3c(=O)n2OC(=O)c2ccc(C)c(C)c2)c1,3,-22*,.,1,-1,-8.3,-3.7
COc1ccc(-c2nc3c(C)cc(Br)cn3c2Cc2ccc(C)cc2)cc1OC,.,-6.1*,-14,5,-1,.,?
COc1ccc2nc(NNC(=O)COc3ccccc3)sc2c1,-4,-3,.,-1,0,.,.
CCc1ccccc1NS(=O)(=O)c1cc2c(cc1C)n(C)c(=O)c(=O)n2C,9,-4,9,-4,1,.,.
C=CCN(c1ccccc1)S(=O)(=O)c1cccc2cccnc12,3,-24*,0,6,0,2.3,.
CC(=O)c1cccc(OCc2cc(C(=O)N3C[C@H]4CC[C@H]3C4)no2)c1,47,-10,?,-4,1,.,.
Cc1nn(C)c(C)c1/C=C/C(=O)c1ccccc1,60,.,.,.,.,.,.
Cc1sc(NC(=O)CN2CCOCC2)nc1-c1ccc2c(c1)CCN2S(=O)(=O)c1ccccc1,-33,-21*,-6,-34,0,-21,.
O=C(C[n+]1cc(-c2ccc(F)cc2)n2c1CCC2)c1cccs1,.,-16*,46*,-1,-2,0.92,2.6
Cc1ccc(CCN2C(=O)c3ccccc3C2C(=O)NCc2cccnc2)cc1 (stereo not given),-18,-38*,-5,1,-2,7.8,?
CNC(=O)NC(=O)CSc1nnc(C(F)(F)F)n1C,2,.,-11,.,2,.,.
Cc1ccc(NC(=O)C[n+]2cc(-c3ccccc3)n3c2CCC3)cc1,.,-40*,.,2,2,4.9,?
SMILES,MITF TRPM1 HTS,rRNA inh HTS,esBAF inh,AF4-AF9 inh,Wnt bcat act,AID977621,AID977628
O=C1CCCCN1CCC(=O)N1CCCC(N2CCN(c3cccc(Cl)c3)CC2)C1 (stereo not given),29,1,20,0,3,.,.
CCOC(=O)N1CCN(CCC(=O)Nc2cccc(Br)c2)CC1,-4,.,11,.,-7,.,.
COCCCNc1ccn2nc(-c3ccccc3)cc2n1,.,-20*,-62,-1,-21,5.4,.
Cn1nc(C(=O)Nc2cccc(S(=O)(=O)N3CCCCC3)c2)c2ccccc2c1=O,-20,-17*,4,2,6,0.57,-0.87
CN(CCOc1ccccc1)S(=O)(=O)c1ccccc1C#N,11,-22*,5,-1,1,-14,-19
O=C(NCCCn1ccnc1)Nc1ccc(Cl)cc1,10,.,-5,.,.,.,.
CN(C)C(=O)c1cccc(-c2ccc(C3[C@H]4CNC[C@@H]3N4S(=O)(=O)c3ccccc3F)cc2)c1 (stereo not given in full),.,-22*!,.,.,.,-8,?
CCc1cccc(NC(=O)C2CCN(c3ncnc4sc(C)c(C)c34)CC2)c1,.,-20,6,-2,-1,.,.
CC1CC(C)(C)NC(=S)N1CCCC(=O)Nc1ccc(F)cc1 (stereo not given),-1,4,.,-3,-3,.,.
CN(Cc1ccccc1)C(=O)c1[nH]cnc1C(=O)N[C@@H](Cc1ccccc1)C(=O)OCc1ccccc1,3,.,.,.,.,.,.
Cc1noc(C)c1NC(=O)Nc1ccc2c(c1)CC(=O)N([C@@H](C)CO)C[C@H](C)[C@H](CN(C)Cc1ccc(C(F)(F)F)cc1)O2,.,-5,-9,4,.,.,.
O=C(O)CSc1nnc(-c2ccc(Cl)cc2Cl)n1-c1ccc(Br)cc1,8,-30*,-6,-3,-1,-16,.
C[C@@H]1CN([C@@H](C)CO)C(=O)Cc2cc(NS(=O)(=O)c3ccccc3)ccc2O[C@H]1CN(C)C(=O)Nc1ccc2c(c1)OCO2,.,2,36,.,.,.,.
Fc1cccc(Cl)c1CN1CCN(c2ncc(Cc3ccccc3)cn2)CC1,.,-23,.,.,-2,.,.
CCC(C)(C)NC(=O)CN(C(=O)CCC(=O)Nc1nccs1)c1cccc(C)c1C,-9,2,9,1,-1,.,.
COc1cccc(CN(C)Cc2nc(Cc3ccccc3Cl)no2)c1,7,-26*,.,0,-2,-17,?
O=c1[nH]c(Cc2ccccn2)nc2scc(-c3ccc(Cl)cc3)c12,3,-1,0,1,7,.,.
COc1cccc(NC(=O)c2ccc(C(=O)c3ccccc3)o2)c1,?,-33*,38,-1,37*,-15,.
Cc1[nH]c2ccc(OCc3ccccc3)cc2c1CCN1C(=O)OC(C)(C)C1(C)O (stereo not given),.,1,2,15,-3,.,.

# Assay outcomes deposited in PubChem BioAssay by Broad Institute.
